# Screening results from PubChem.
# TDP1 cell noCPT – qHTS for Inhibitors of human tyrosyl-DNA phosphodiesterase 1 (TDP1): qHTS in cells in absence of CPT; DT40 Tdp1-/- hTDP1 cells, no CPT, ATP luminescence, 48 h; Potency, µM (top dose mostly 46.2 µM), for the others: top-dose activity change, negative = growth inhibition, most hits filed as inhibitors; 15% of 420,000 active; note: nearly all actives have a fitted effect of over 55% in size
#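 Readout: luminescence from CellTiter-Glo after 30 min in the dark at RT. Cells: DT40 Tdp1-/- with stable hTDP1, 400/well. Exposure: compounds alone, ≥48 hr, 37 °C.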
# 12-LOX inh – Primary qHTS assay for inhibitors of human arachidonate 12S-lipoxygenase (ALOX12): Round 2. AID 1671190, 2021. 1.1% of 580,000 active. Polyunsaturated fatty acid lipoxygenase ALOX12 (Homo sapiens), P18054. purified 12hLO, xylenol orange hydroperoxide absorbance. Potency, µM (series often up to 108 µM), for the others: at the top dose activity change, negative = inhibition, hits mostly inhibitors
# Target sequence (P18054 whole entry, looked up): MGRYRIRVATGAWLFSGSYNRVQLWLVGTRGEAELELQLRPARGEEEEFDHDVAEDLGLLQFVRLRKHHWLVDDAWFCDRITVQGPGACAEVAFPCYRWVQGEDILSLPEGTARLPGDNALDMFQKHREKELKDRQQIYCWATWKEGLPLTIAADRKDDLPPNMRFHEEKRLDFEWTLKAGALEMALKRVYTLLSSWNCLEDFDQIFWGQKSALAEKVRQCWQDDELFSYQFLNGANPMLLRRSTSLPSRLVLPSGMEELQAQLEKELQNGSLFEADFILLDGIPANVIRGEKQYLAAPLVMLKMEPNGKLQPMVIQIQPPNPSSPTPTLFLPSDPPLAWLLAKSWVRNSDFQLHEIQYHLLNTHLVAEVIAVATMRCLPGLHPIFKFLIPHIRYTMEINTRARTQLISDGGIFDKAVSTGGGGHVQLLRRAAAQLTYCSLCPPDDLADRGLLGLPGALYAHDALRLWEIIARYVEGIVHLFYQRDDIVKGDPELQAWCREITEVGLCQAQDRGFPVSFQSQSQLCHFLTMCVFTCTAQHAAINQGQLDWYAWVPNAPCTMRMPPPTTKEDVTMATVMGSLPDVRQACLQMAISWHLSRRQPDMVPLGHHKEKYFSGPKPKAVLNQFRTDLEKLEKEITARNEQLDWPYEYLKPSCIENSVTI
#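 Purified human 12hLO at 150 nM in 25 mM Hepes, 0.01% Triton X-100, pH 7.0, preincubated 15 min at room temperature with compound. Reaction started with 40 uM arachidonic acid, 30 min at room temperature. Hydroperoxide measured by Fe-xylenol orange, 573/405 nm absorbance ratio.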
# RORgamma inh – qHTS for inhibitors of ROR gamma transcriptional activity. Nuclear receptor ROR-gamma (Mus musculus), P51450. Drosophila S2 Gal4-RORgamma UAS-luciferase reporter, 20 h. Potency, µM (series often up to 53.6 µM), for the others: at the highest dose activity change, negative = inhibition, hits mostly inhibitors. 5.4% of 310,000 active. AID 2551, 2010; note: nearly all actives have a fitted effect of over 60% in size
#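 Drosophila Schneider cells stably carrying a metallothionein-driven Gal4 DBD–ROR gamma fusion and a UAS-Photinus luciferase reporter were exposed to compound for 1 hr, then induced with copper sulfate (700 uM final) for 20 hr at ambient temperature before luminescence reading.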
# ELG1 repair inh – qHTS screen for small molecules that inhibit ELG1-dependent DNA repair in human embryonic kidney (HEK293T) cells expressing luciferase-tagged ELG1; HEK293T ELG1-luciferase reporter, luminescence, 16 h; DNA damage induced by 5-fluorouridine; Potency, µM (doses to about 46.1 µM), without a hit: top-dose activity change, negative = inhibition, usual class: inhibitors; 2.3% of 330,000 active; AID 504467, 2011; note: nearly all actives have a fitted effect of over 55% in size
#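 In this reporter screen, reduction of luminescence relative to DMSO vehicle indicated activity. Compounds and 5-fluorouridine were added together to 2,000 cells per well, incubated for 16 hr at 37 °C, then developed with ONE-Glo.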
# Gal4-VP16 FLuc – VP16 counterscreen qHTS for inhibitors of ROR gamma transcriptional activity; Drosophila S2 Gal4-VP16 UAS-luciferase, luminescence, 20 h; Potency, µM (titrated, usually from 53.6 µM), without a hit: at the highest dose activity, negative = inhibition, actives largely listed as inhibitors; 3.5% of 310,000 active; AID 2546, 2010;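 note: Gal4-VP16 expression switched on by copper sulfate through the metallothionein promoter; nearly all actives have a fitted effect of over 50% in size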
# TDP1 cell CPT – qHTS for Inhibitors of human tyrosyl-DNA phosphodiesterase 1 (TDP1): qHTS in cells in presence of CPT | 12% of 420,000 active | Potency, µM (highest dose often 46.2 µM), for inactives: top-dose activity change, negative = growth inhibition, most hits filed as inhibitors | chicken DT40 Tdp1-/-;hTDP1 cells + 20 nM CPT, ATP luminescence, 48 h; note: nearly all actives have a fitted effect of over 55% in size
#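 Cell growth measured by CellTiter-Glo luminescence after a minimum 48 h, 37 C compound exposure with 20 nM CPT in Tdp1-knockout DT40 cells stably expressing hTDP1, seeded 400/well; qHTS titration format.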
# * hit, by the source's call; ? = inconclusive; · = not tested or not shown; ! = not active in a repeat; [ ] = another dose, or the depositor's remark. The list is not random: actives were taken first. Their share in the collection is about 15%. Calls come from the whole dose curve; as a rule, active = well fitted curve in the direction sought with a large enough effect; inconclusive = small, poorly fitted or top-dose-only effect, or another doubt; inactive = no such curve, though single readings can be large; an effect the other way counts as inactive or inconclusive. % is set by controls: 0 for no effect and ±100 for the full control effect; potency is the fitted concentration of half-maximal effect.
SMILES,TDP1 cell noCPT,12-LOX inh,RORgamma inh,ELG1 repair inh,Gal4-VP16 FLuc,TDP1 cell CPT
CCCNC(=O)COC(=O)c1cccnc1Nc1ccccc1F,16µM*,-15%,21%,13%,?,-27%
COc1ccc(CN(C)C(=O)COC(=O)c2c(C)nn(-c3ccc(F)cc3)c2Cl)cc1,?,-2%,·,13µM*,·,?
O=C(CCCSc1nc2ccccc2c(=O)[nH]1)c1ccc(F)cc1,?,5%,-8%,-16%,18%,12µM*
Nc1nnnn1CC(=O)N/N=C/c1cc([N+](=O)[O-])ccc1Cl,10µM*,-5%,-6%,12%,5%,15µM*
Cc1ccccc1NC(=O)c1sc2nc(N3CCOCC3)c3c(c2c1N)CCCC3,7.3µM*,?,17%,?,-11%,?
O=C(/C=C/c1cn(-c2ccccc2)nc1-c1cccnc1)N1CCCC1,7.3µM*,-28%,5%,13µM*,-3%,8.2µM*
O=C(NCc1ccco1)C(c1ccccc1)c1ccccc1,·,-34%,·,·,·,·
COc1cccc(/C=N/NC(=S)Nc2cccc(S(=O)(=O)N(C)C)c2)c1,8.2µM*,?,1.6µM*,-4%,4.5µM*,4.1µM*
CC(C)Sc1nc(N2CCOCC2)c2c(c1C#N)CCCC2,·,5%,·,·,·,·
CCC[C@H]1COCCS(=O)(=O)N1Cc1cccc(F)c1,-23%,·,·,·,·,-6%
O=C(N/N=C/c1ccc(O)cc1O)c1ccncc1,4.6µM*,21%,-23%,?,0%,8.2µM*
CCOC(=O)Cc1csc(NC(=O)NC2(C(F)(F)F)Oc3ccccc3O2)n1,-27%,?,-27%,?,-19%,-17%
Cn1c(NC(=O)c2ccc(Br)o2)cc(=O)n(C)c1=O,5%,?,13µM*,2%,3%,2%
O=Cc1ccc(Oc2ncnc3ccccc23)cc1,·,11%[12.5 µM],·,·,·,·
O=C(NC(=S)N1CCc2ccccc21)c1ccccc1Cl,?,-12%,0.45µM*,?,1µM*,?
O=C1CCN(C(=O)C2CCN(S(=O)(=O)c3ccc4c(c3)CCC4)CC2)CCCCCCN1,·,31%,·,·,·,·
CC1(C(=O)NC2CCCCCC2)CCN1C(=O)Cc1ccc(-c2ccccc2)cc1 (centres undefined),15µM*,-2%,·,·,·,?
CC1(C)CC(=O)C2=C(C1)OC1=C(C(=O)CC(C)(C)C1)C2c1cccc(O)c1,·,-1%,·,·,·,·
Cc1ccc(-n2cccc2C=O)cc1C,·,-21%,·,·,·,·
COc1cccc(CN(C)C(=O)c2cnn(-c3ncc4c(n3)-c3ccccc3CCC4)c2C)c1,23µM*,?,·,·,·,18µM*
Cc1ccc(Sc2ncccc2C(=O)NCC(c2ccc(F)cc2)N2CCOCC2)c(C)c1 (centres undefined),?,-1%,·,?,·,15µM*
Clc1ccc(COn2c(-c3ccc(Cl)cc3)nc3ccccc32)cc1,?,-28%,11µM*,16%,21%,?
COc1cc(-c2nc3nc(C)cc(C)n3c2Nc2ccc(Cl)cc2)ccc1O,?,-7%,·,·,·,?
Cc1[nH]c2ccc(Cl)cc2c1C(=O)CCl,·,-71%,·,·,·,·
COc1cc2ccccc2cc1C(=O)N1CCN(c2nc3c(F)cc(F)cc3s2)CC1,8.2µM*,-15%,·,·,·,21µM*
SMILES,TDP1 cell noCPT,12-LOX inh,RORgamma inh,ELG1 repair inh,Gal4-VP16 FLuc,TDP1 cell CPT
COc1ccc(CCNC(=O)C(=O)NCC2CCCN2S(=O)(=O)c2ccccc2)cc1 (centres undefined),18µM*,-3%,·,?,·,21µM*
CC(=O)NCCNC(=O)CCc1ncc(-c2ccccc2Cl)o1,·,10%,·,·,·,·
CC(=O)c1cc2c(cc1N/C(=N/S(=O)(=O)c1ccc(C)cc1)c1ccccc1)OCO2,?,?,-4%,?,-6%,23µM*!
COCCCNCCOCCOc1ccc(Cl)cc1C(C)(C)C,10µM*,?,-15%,-13%,-2%,16µM*
Cc1ccc(C(=O)N2CCN(c3ccc(C(F)(F)F)cn3)CC2)c(C)c1,21µM*,-24%,17%,-5%,-14%,16µM*
Cc1nc(C)c(-c2csc(Nc3ccc(O)cc3C)n2)s1,5.8µM*,?,?,5%,-10%,16µM*
CCNc1nc(NC(C)(C)C)nc(N2CCCCC2)n1,21µM*,-4%,?,-19%,?,21µM*
CCCCc1ccc(NC(=S)NCCCO)cc1,·,-39%,·,·,·,·
O=C(NC(NC(=S)Nc1cc(Cl)ccc1Cl)C(Cl)(Cl)Cl)c1ccco1 (centres undefined),-29%,?,-27%,-1%,-23%,?
O=C(Nc1ccc(F)cc1)c1nc(SCc2ccccc2F)ncc1Cl,-11%,-15%,·,·,·,0%
Cc1ccc(N=Cc2cc(Cc3ccccc3Cl)cc([N+](=O)[O-])c2O)c(O)c1,4%,·,6.3µM*,?,4.5µM*,?
Cc1ccc([N+](=O)[O-])c(OCCCN2CCC(Cc3ccccc3)CC2)c1,21µM*,-46%,·,·,·,21µM*
COC[C@@H]1CN(C(=O)c2cc(Cl)ccc2OC)C[C@H]1C(N)=O,·,25%,·,·,·,·
N#Cc1cnc(Nc2nc3ccccc3o2)nc1-c1ccc(Cl)cc1,·,36%,·,·,·,·
